Screens (PubChem)
hcDAF12 agonist: activates DAF-12 receptor from parasite H. contortus; HEK293 hcDAF-12 lit1-tk-luc reporter, luminescence; 0% DMSO, 100% Δ7-dafachronic acid; activation, % at 6.8 µM; 370,000 tested, 1.4% active; AID 652067;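 active = activation above the mean of all tested compounds plus 3 SD, cut at about 5.5% in these data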;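 also: 100% = response to 3 µM Δ7-dafachronic acid high control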
ssDAF12 agonist: activates DAF-12 receptor from parasite S. stercoralis; HEK293 ssDAF-12/GRIP1 lit1-tk-luc reporter, luminescence; % of 3 µM dafachronic acid response; activation, % at 6.8 µM; 370,000 tested, 1% active;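 active = activation above the mean over all tested compounds plus 3 SD, cut at about 0.9% in these data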;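 also: 0% = DMSO-only wells and 100% = 3 µM delta7-dafachronic acid wells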
DAX1 inh-1: inhibitors of human orphan nuclear receptor DAX1 (NR0B1); P51843; HEK293 Gal4-DAX1 luciferase reporter, luminescence; inhibition, % at 6.75 µM; 340,000 tested, 0.99% active; AID 504766;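 active = inhibition above the mean over all tested compounds plus 3 SD, cut at about 4.2% in these data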;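 also: 0% = DAX1-transfected cells with DMSO and 100% = empty-vector control cells with DMSO; inhibition shows as a rise in luminescence from relieved DAX1 repression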
Target sequence (P51843 207-470 limits assumed): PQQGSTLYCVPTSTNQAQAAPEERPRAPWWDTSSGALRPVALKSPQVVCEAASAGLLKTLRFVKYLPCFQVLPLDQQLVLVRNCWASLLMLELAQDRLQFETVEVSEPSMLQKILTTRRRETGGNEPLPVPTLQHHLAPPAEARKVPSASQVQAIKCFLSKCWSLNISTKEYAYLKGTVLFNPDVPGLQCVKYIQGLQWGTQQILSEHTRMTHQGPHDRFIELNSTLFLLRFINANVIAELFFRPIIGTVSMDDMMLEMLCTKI
hgDAF12 agonist: hgDAF-12 agonism, primary luciferase screen | HEK293 GAL4-hgDAF12 UAS-luciferase reporter, agonist luminescence; normalized to butyrate control | 370,000 tested, 1.8% active | activation, % at 6.8 µM | AID 687014;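 active = activation above a cutoff set at the mean of all screened compounds plus 3 SD, cut at about 10% in these data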;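 also: 0% = DMSO wells and 100% = sodium butyrate wells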
DAX1 inh-2: inhibitors of DAX1 repression of SF-1 activated StAR promoter | AID 652010 | inhibition, % at 6.8 µM | HEK293T StAR-luciferase reporter, SF-1/DAX-1 repression relief | 370,000 tested, 1.1% active;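 active = inhibition above the mean over all tested compounds plus 3 SD, cut at about 3.6% in these data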;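 also: 0% = DAX-1 cells with DMSO and 100% = cells lacking DAX-1 with DMSO; higher inhibition means more luminescence from relief of DAX-1 repression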
* hit, by the source's call; · = not tested or not shown. In the library only some 4.1% were active in any assay of this set; here they are far more common.

SMILES	hcDAF12 agonist	ssDAF12 agonist	DAX1 inh-1	hgDAF12 agonist	DAX1 inh-2
Nc1c(C(=O)NCCCc2ccccc2)c2nc3ccccc3nc2n1Cc1cccs1	2	2.3*	-2	-4	-2
O=C(NC(Cc1ccccc1)P(=O)(O)Oc1ccccc1)OCc1ccccc1 (configuration not stated)	-1	-1	·	-3	0
COC(=O)C(O)(c1ccc(NC(=O)NC2CCCCC2)cc1)C(F)(F)F (configuration not stated)	1	1	1	11*	2
O=C(CN1C(=O)CN=C(c2ccccc2)c2cc(Cl)ccc21)NC1CCCCC1	-4	-2	·	-3	0
Cc1ccc(N2Cc3ccccc3-n3nncc3C2)cc1	-2	-1	·	1	-1
COc1cc2c(cc1OC)C13CCN4CC5=CCOC(CC(=O)O)C(C5CC41)C3N2 (configuration not stated)	1	-1	5.7*	2	0
N#CC1c2ccccc2-n2nncc2CN1C(=O)c1cccnc1 (configuration not stated)	-1	0	·	0	-1
CN1C(=O)[C@@]23C[C@]4(c5c[nH]c6ccccc56)c5ccccc5N(S(=O)(=O)c5ccccc5)[C@@H]4N2C(=O)[C@@H]1SS3	-9	-4	·	-14	·
CCOC(=O)[C@]12Cc3ccccc3[C@H]1N(C)C(=O)c1cc(OC)ccc12	-1	-2	·	-2	3.7*
O=C(NCCN1CCC2(CC1)C(=O)NCN2c1ccccc1)C(c1ccccc1)c1ccccc1	-2	-1	·	0	1
COc1ccccc1N(CC(=O)NC1CCCCC1)C(=O)c1cnn(C(C)C)c1	3	1.3*	0	0	0
O=C(CN1C(=O)[C@@H](Cc2ccccc2)N=C(c2ccccc2)c2ccccc21)NC1CCCCC1	-2	0	·	-2	1
Cc1cc(N2CCNC[C@@H]2C)ccc1N1CC[C@@H](O)C1	1	-1	·	-4	-1
C/C(=N\NC(=S)Nc1ccccc1)c1c(O)n(C)c(=O)n(C)c1=O	4	0	1	11*	1
CN1OC[C@@H]2CN3C4(C[C@@H]21)c1ccccc1C3(c1ccccc1)c1ccccc14	-1	-1	·	-3	0
O=C1OC(c2ccc(Br)cc2)=N/C1=C\N1CC2CC(C1)c1cccc(=O)n1C2 (configuration not stated)	-2	-2	0	1	0
O=c1[nH]c(=S)n(Cc2ccc(F)cc2)c(O)c1C=NCC1CCCO1 (configuration not stated)	-2	-1	6.2*	2	-1
CC1(C)CN=C(NCc2ccccc2)S1	-1	-1	1	0	0
COc1cc2nc(CN3CC=C(c4ccccc4)CC3)[nH]c(=O)c2cc1OC	1	0	6.0*	8	-1
C[C@]12CC[C@H](O)C[C@H]1CC[C@@H]1[C@@H]2CC[C@]2(C)C(=O)CC[C@@H]12	0	-1	4.3*	0	1
CCC(=Nc1cccc(C(F)(F)F)c1)c1c(O)n(C)c(=O)n(C)c1=O	0	-1	4.5*	0	0
Cc1ccc(/C=C2\C(=O)NC(=S)N(c3ccccc3F)C2=O)s1	1	-2	1	-1	0
CC1(C)CN=C(Nc2nc3ccccc3s2)S1	5	1.5*	3	10	3
COc1ccc(-c2nn(CCC#N)cc2C(=O)Nc2ccccc2Br)cc1[N+](=O)[O-]	-2	-2	4.9*	0	0
CC(C)NC1(c2ccccc2)CCCCC1	1	-2	·	0	1
SMILES	hcDAF12 agonist	ssDAF12 agonist	DAX1 inh-1	hgDAF12 agonist	DAX1 inh-2
Cc1cc(C(=O)Nc2ccc3c(c2)OCCO3)nn1C(C)(C)C	2	0	5.7*	7	1
O=c1[nH]c(=O)n(-c2ccc(Br)cc2)c(O)c1C=NCCN1CCCCC1	0	-1	6.4*	1	1
Cc1ccc(C(=O)NCCN2CCC3(CC2)C(=O)NCN3c2ccccc2)cc1	-1	0	·	1	2
CCOC(=O)[C@]12Cc3cc(C)ccc3[C@H]1N(C(C)C)C(=O)c1ccccc12	2	-1	·	-1	4.2*
Cc1ccc(OC(=O)N(C)C[C@H]2OCc3cnnn3CCCC(=O)N([C@H](C)CO)C[C@H]2C)cc1	1	0	·	0	0
O=C(NCCN1CCC2(CC1)C(=O)NCN2c1ccccc1)c1ccc(F)cc1F	0	-1	·	-1	-1
C/C(=N\NC(=O)c1ccccc1)c1c(O)n(Cc2ccccc2)c(=O)[nH]c1=O	3	-1	·	11*	1
C=CCc1ccc(OC)cc1	2	-2	4.5*	4	0
COC(=O)c1c(C)[nH]c(C(=O)C(Cc2ccccc2)N(C)C)c1C (configuration not stated)	6.4*	0	0	2	0
COCCNC(=O)CN1C(=O)CN=C(c2ccccc2)c2ccccc21	-1	-1	4.5*	2	0
Cc1cccc2c1=NC(=O)/C(=C/c1c(O)[nH]c(=O)[nH]c1=O)C=2	5	0	1	0	0
c1ccc2c(c1)-c1cccc3cccc-2c13	0	-1	5.3*	0	1
CC1CCCN(c2ccc(C(=O)N3CCC4(CC3)OCCO4)cc2[N+](=O)[O-])C1 (configuration not stated)	-3	-1	-1	-1	1
O=c1[nH]c(=S)n(C2CC2)c(O)c1C=NCC1CCCO1 (configuration not stated)	-1	-2	0	-1	0
OC1CN2CCCC(O)C2C1O (configuration not stated)	1	-1	·	2	0
O=C(Nc1ccc(Cl)cc1)Nc1nccs1	2	0	-1	11*	-2
N#CC1c2ccccc2-n2nncc2CN1C(=O)c1ccc([N+](=O)[O-])o1 (configuration not stated)	-1	-2	·	-3	-2
C[C@H](Cc1ccc(OCC(=O)O)cc1)NC[C@H](O)c1cccc(Cl)c1	-2	-1	·	-1	1
CCN(CC)c1ccc(/C=C2\C(=O)NC(=S)N(C)C2=O)o1	2	0	7.5*	8	2
CC1CCCN(CC(=O)c2ccc(Cl)c(Cl)c2)C1 (configuration not stated)	-1	-1	1	2	2
COc1ccc(CN2Cc3cc(-c4ccccc4)ccc3-n3nncc3C2)cc1	-1	-1	·	3	-1
COC(=O)C1C(c2ccc(F)cc2)CC2CCC1N2C (configuration not stated)	-1	0	·	2	0
CCC(=Nc1ccc(OC)cc1OC)c1c(O)n(C)c(=O)n(C)c1=O	-1	-1	0	-2	-2
CN(C(=O)Oc1ccc(C(C)(C)C)cc1)c1ccccc1	-2	-1	0	11*	0
NC(Cc1ccccc1)c1csc(Nc2ccccn2)n1 (configuration not stated)	4	0	·	11*	2
